The values that follow come from PubChem BioAssay (NCATS).

Molecules are shown by their SMILES. Records with an inconclusive call do not appear. Values without a mark were called inactive. Activity calls are given as the source filed them. Calls follow the shape of the dose curve; as a rule, active = well fitted cell-killing curve with a large enough effect; inconclusive = small, poorly fitted or top-dose-only effect; inactive = flat fitted curve, though single readings scatter.
Potency is read from the fitted curve at half-maximal effect.

This assay can be described thus: Cell Viability - LYMP2-013 (AID 970). Also: nearly all actives have a fitted effect of over 55% in size.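 As to activity change, negative = cytotoxic: 0% = DMSO only and full inhibition = tetraoctylammonium bromide control.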 The note with it: LYMP2-013 lymphoblastoid cells viability; series mostly up to 92.2 µM; activity change, negative = cytotoxic: at the top concentration. The text has this: NIH Chemical Genomics Center [NCGC]
NIH Molecular Libraries Screening Centers Network [MLSCN]
National Institutes of Environmental Health Sciences [NIEHS]
National Toxicology Program [NTP]
We have developed a 1536-well cell-based assay for quantitative high throughput screening (qHTS) against a number of cell lines to determine in vitro cytotoxicity of small molecules. This particular assay uses a human lymphoblastoid cell line (LYMP2-013) purchased from Coriell Institute for Medical Research.
NCGC Assay Protocol Summary:
The CellTiter-Glo luminescent cell viability assay (Promega) is a homogeneous method to measure the number of viable cells in culture. The end point readout of this assay is based on quantitation of intracellular ATP, an indicator of metabolic activity, using the luciferase reaction. Luciferase catalyzes the oxidation of beetle Luciferin to oxyluciferin and light in the presence of ATP. The luminescent signal is proportional to amount of ATP present.
Using the CellTiter-Glo luminescent cell viability assay, the amount of cellular ATP was measured in the lymphoblastoid cell line with complete culture medium following compound treatment for 24 hours. The assay was performed in opaque white Kalypsys 1536-well plates. In the screen, tetraoctylammonium bromide was used as positive control. Library compounds were measured for their ability to cause acute toxicity in the cell line, as reflected by a decrease in intracellular ATP levels, in a concentration-dependent manner. […] AC50 values were determined from concentration-response data modeled with the standard Hill equation.
qHTS protocol for CellTiter Glo lymphoblastoid cellular assay
[Step] [Parameter] [Value] [Description]
1. Reagent; 5 uL; 2500 lymphoblastoid cells/well
2. Time; 5 hr; 37 C incubation
4. Controls; 23 nL; Tetraoctylammonium bromide 6.4pM to 92 uM
5. Time; 24 hr; 37 C incubation
6. Reagent; 5 uL; CellTiter Glo reagent
7. Time; 30 min; Room Temperature
8. Detection; Luminescence; Viewlux plate reader
Keywords: cell viability, cytotoxicity, lymphoblastoid cell line, luminescence, NTPHTS, NTPHTS_NCGC, NIEHS, DSSTox, MLSMR, MLSCN, NIH Roadmap, qHTS, NCGC
Regarding `C=C1C(CCl)(CCl)C2(Cl)C(Cl)C(Cl)C1(Cl)C2(Cl)Cl` (stereo not given), the Potency was 50.1 µM (active).

`CC[C@H]1OC(=O)[C@H](C)[C@@H](O[C@H]2C[C@@](C)(OC)[C@@H](O)[C@H](C)O2)[C@H](C)[C@@H](O[C@@H]2O[C@H](C)C[C@H](N(C)C)[C@H]2O)[C@](C)(O)C[C@@H](C)CN(C)[C@H](C)[C@@H](O)[C@]1(C)O`: the “activity change, negative = cytotoxic” value is -3.9%.

For the compound `CO`, the “activity change, negative = cytotoxic” value was -8.02%. As to `CC(C)(C)CC(C)(C)c1ccc(OCCO)cc1`, the “activity change, negative = cytotoxic” value is -25.1%.

As for `CC1=CC(=O)NS(=O)(=O)O1`, the “activity change, negative = cytotoxic” value is 3.61%. For the compound `C[C@H](CCC(=O)O)[C@H]1CC[C@H]2[C@@H]3[C@H](O)C[C@@H]4C[C@H](O)CC[C@]4(C)[C@H]3C[C@H](O)[C@]12C`, the “activity change, negative = cytotoxic” value was 3.23%. With `CC(C)O`, the “activity change, negative = cytotoxic” value is -8.21%. For `CCCCO`, the Potency result is “inactive”. `O.O.O.O.O.O.O.O=S(=O)([O-])[O-].[Co+2]`: the “activity change, negative = cytotoxic” value is -29.6%. Regarding `Oc1ccc(/C=C/c2cc(O)cc(O)c2)cc1`, the “activity change, negative = cytotoxic” value is -26.2%. Turning to `O=P(O)(O)O`, the “activity change, negative = cytotoxic” value was -0.124%.

`[O-][N+](=Nc1ccccc1)c1ccccc1`: the “activity change, negative = cytotoxic” value is -5.99%. Take `C/C=C/C=C/C(=O)O`: the “activity change, negative = cytotoxic” value is -6.16%. For the compound `Nc1nccs1`, the “activity change, negative = cytotoxic” value was -10.6%.

For the compound `Nc1ncnc2c1ncn2[C@H]1CC[C@@H](CO)O1`, the “activity change, negative = cytotoxic” value was -4.97%. As for `NC(N)=O`, the “activity change, negative = cytotoxic” value is -6.53%. Take `O=c1n(CC2CO2)c(=O)n(CC2CO2)c(=O)n1CC1CO1` (stereo not given): the Potency was 50.1 µM (active). Consider `ClC(Cl)Cl`, for which the “activity change, negative = cytotoxic” value was -0.459%. On the same count and under the same terms, the value for `CCCCC` was 1.52%. For the compound `Nc1ccc(N=Nc2ccccc2)c(N)n1`, the “activity change, negative = cytotoxic” value was -16.6%. For `C[C@H](CCC(=O)O)[C@H]1CC[C@H]2[C@@H]3CC[C@@H]4C[C@H](O)CC[C@]4(C)[C@H]3C[C@H](O)[C@]12C`, the “activity change, negative = cytotoxic” value is 2.59%. `OCC(O)CO`: the Potency entry was “inactive”.

In the case of `Cc1ncc[nH]1`, the “activity change, negative = cytotoxic” value was 1.64%. Take `Cc1ccc(S(=O)(=O)O)cc1C`: the “activity change, negative = cytotoxic” value was 1.58%.

As to `OB(O)O`, the “activity change, negative = cytotoxic” value is -0.933%. As to `COC(=O)c1ccccc1O`, the “activity change, negative = cytotoxic” value is -2.37%.

Consider `CO/N=C(/C(=O)N[C@@H]1C(=O)N2C(C(=O)O)=C(COC(N)=O)CS[C@H]12)c1ccco1`, for which the “activity change, negative = cytotoxic” value was -4.26%. In the case of `Oc1cccc(O)c1O`, the “activity change, negative = cytotoxic” value was -25%. In the case of `OCc1ccccc1`, the “activity change, negative = cytotoxic” value is -0.356%. For the compound `OCl`, the “activity change, negative = cytotoxic” value was -11.9%. On the same count and under the same terms, in the case of `NCCN` it was -4.53%. In the case of `CCOC(C)OCC`, the “activity change, negative = cytotoxic” value is -4.22%. On the same count and under the same terms, the value for `c1ccc2ccccc2c1` was -6.61%; that for `OC[C@H]1O[C@@H]2O[C@H]3[C@H](O)[C@@H](O)[C@@H](O[C@H]4[C@H](O)[C@@H](O)[C@@H](O[C@H]5[C@H](O)[C@@H](O)[C@@H](O[C@H]6[C@H](O)[C@@H](O)[C@@H](O[C@H]7[C@H](O)[C@@H](O)[C@@H](O[C@H]1[C@H](O)[C@H]2O)O[C@@H]7CO)O[C@@H]6CO)O[C@@H]5CO)O[C@@H]4CO)O[C@@H]3CO` was -1.43%; that for `CC1=CCC2CC1C2(C)C` (stereo not given) was -3.87%.
